# In PubChem BioAssay (NCATS):
# Unmarked numbers belong to inactive results. Results filed as inconclusive are left out. The source made the active and inactive calls. Unless noted, calls follow the shape of the dose curve; as a rule, active = well fitted curve in either direction with a large enough effect (not every such curve was filed as active); inconclusive = small, poorly fitted or top-dose-only effect, or another doubt; inactive = flat fitted curve, though single readings scatter.
# Key:
# [1] = qHTS Assay for Identification of Small Molecule Antagonists for NFkB Signaling Pathway (AID 895; active = well fitted inhibition curve with a large enough effect in the signal ratio, with a control signal flat, not every such curve was filed as active; the % refers to the signal ratio; also: % is scaled to controls: 0 for no effect and ±100 for the full control effect)
# How it was run: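 NFkB-bla ME-180 cervical carcinoma cells with beta-lactamase reporter under NFkB response element; compounds added, then TNF alpha at 10 pM final (EC50), 5 h at 37 C. LiveBLAzer substrate 2 h, room temperature; emission 460/530 nm at 405 nm excitation.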
# [2] = target: Muscarinic acetylcholine receptor M1 (Rattus norvegicus) (UniProt P08482); experiment: qHTS Assay for Antagonists of Acetylcholine Muscarinic M1 Receptor: Kinetic Measurement of Intracellular Calcium Response (AID 943; active = well fitted curve in the direction sought with a large enough effect; an effect the other way counts as inactive or inconclusive; also: nearly all actives have a fitted effect of over 75% in size; also: potency is read from the fitted curve at half-maximal effect;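 as to activity change, negative = inhibition: Fluo-4 calcium signal as peak divided by basal fluorescence over 4 min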)
# Muscarinic acetylcholine receptor M1 (Rattus norvegicus), sequence (P08482 whole entry, looked up): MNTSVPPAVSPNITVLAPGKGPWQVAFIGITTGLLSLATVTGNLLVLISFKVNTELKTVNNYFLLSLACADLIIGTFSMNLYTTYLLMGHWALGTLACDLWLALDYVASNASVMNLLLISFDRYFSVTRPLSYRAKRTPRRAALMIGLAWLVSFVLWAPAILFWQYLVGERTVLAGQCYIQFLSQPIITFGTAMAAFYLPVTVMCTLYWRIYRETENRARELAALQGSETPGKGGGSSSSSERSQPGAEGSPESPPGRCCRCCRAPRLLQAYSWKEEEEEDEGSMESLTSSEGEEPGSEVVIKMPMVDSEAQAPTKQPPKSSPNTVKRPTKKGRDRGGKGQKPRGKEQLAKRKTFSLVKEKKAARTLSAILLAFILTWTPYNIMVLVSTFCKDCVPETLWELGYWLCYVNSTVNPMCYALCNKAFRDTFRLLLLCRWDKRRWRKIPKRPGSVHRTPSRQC
# How it was run: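 Quantitative HTS in CHO-M1 (rat receptor) cells: 10 min compound exposure ahead of 100 nM carbachol, Fluo-4 fluorescence followed 4 min, value expressed as peak-to-basal ratio.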
# [3] = target: Muscarinic acetylcholine receptor M1 (Rattus norvegicus) (UniProt P08482); experiment: qHTS Assay for Antagonists of Acetylcholine Muscarinic M1 Receptor: Measurement of IP-One Response (AID 944; active = well fitted curve in the direction sought with a large enough effect; an effect the other way counts as inactive or inconclusive; also: nearly all actives have a fitted effect of over 75% in size; also: potency is read from the fitted curve at half-maximal effect)
# How it was run: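 Antagonism was measured as loss of carbachol-driven (EC80) IP1 accumulation in CHO cells carrying rat M1, using a homogeneous IP-One TR-FRET kit read at 620 and 665 nm.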
# [4] = qHTS Assay for Identification of Small Molecule Agonists for Thrombopoietin (TPO) Signaling Pathway (AID 917; active = well fitted curve in the direction sought with a large enough effect; an effect the other way counts as inactive or inconclusive; also: % is scaled to controls: 0 for no effect and ±100 for the full control effect)
# How it was run: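 Luciferase reporter (Glycoprotein IIb promoter) in IL-3-deprived Ba/F3 cells carrying human TPO receptor; compounds co-added with 26 pM TPO, incubated 24 h, 37 C. Steadylite luminescence measured after 10 min.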
# [5] = qHTS Assay for Identification of Small Molecule Agonists for Hypoxia Response Element Signaling Pathway (AID 914; active = well fitted activation curve with a large enough effect in the signal ratio, with a control signal flat, not every such curve was filed as active; the % refers to the signal ratio; also: potency is read from the fitted curve at half-maximal effect; as to activation: % of control where 0% means no effect); conditions: ME-180 HRE-bla reporter, beta-lactamase ratio, CoCl2, 17 h; activation: stronger effect = higher value
# How it was run: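 HRE-bla ME-180 assay for agonist-like enhancement of an EC50 CoCl2 stimulus: 17 h at 37 degrees Celsius, CCF4 for 2.5 h, ratiometric 460/530 nm signal converted to %Activity and fitted to AC50.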
# [6] = target: Ubiquitin carboxyl-terminal hydrolase 1 (Homo sapiens) (UniProt O94782); experiment: Inhibitors of USP1/UAF1: Pilot qHTS (AID 504865; active = well fitted curve in the direction sought with a large enough effect; an effect the other way counts as inactive or inconclusive;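 also: rhodamine fluorescence freed from ubiquitin-rhodamine substrate followed over time; top concentration of the series differs between compounds; % is scaled to controls: 0 for no effect and ±100 for the full control effect; nearly all actives have a fitted effect of over 35% in size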)
# Ubiquitin carboxyl-terminal hydrolase 1 (Homo sapiens), sequence (O94782 whole entry, looked up): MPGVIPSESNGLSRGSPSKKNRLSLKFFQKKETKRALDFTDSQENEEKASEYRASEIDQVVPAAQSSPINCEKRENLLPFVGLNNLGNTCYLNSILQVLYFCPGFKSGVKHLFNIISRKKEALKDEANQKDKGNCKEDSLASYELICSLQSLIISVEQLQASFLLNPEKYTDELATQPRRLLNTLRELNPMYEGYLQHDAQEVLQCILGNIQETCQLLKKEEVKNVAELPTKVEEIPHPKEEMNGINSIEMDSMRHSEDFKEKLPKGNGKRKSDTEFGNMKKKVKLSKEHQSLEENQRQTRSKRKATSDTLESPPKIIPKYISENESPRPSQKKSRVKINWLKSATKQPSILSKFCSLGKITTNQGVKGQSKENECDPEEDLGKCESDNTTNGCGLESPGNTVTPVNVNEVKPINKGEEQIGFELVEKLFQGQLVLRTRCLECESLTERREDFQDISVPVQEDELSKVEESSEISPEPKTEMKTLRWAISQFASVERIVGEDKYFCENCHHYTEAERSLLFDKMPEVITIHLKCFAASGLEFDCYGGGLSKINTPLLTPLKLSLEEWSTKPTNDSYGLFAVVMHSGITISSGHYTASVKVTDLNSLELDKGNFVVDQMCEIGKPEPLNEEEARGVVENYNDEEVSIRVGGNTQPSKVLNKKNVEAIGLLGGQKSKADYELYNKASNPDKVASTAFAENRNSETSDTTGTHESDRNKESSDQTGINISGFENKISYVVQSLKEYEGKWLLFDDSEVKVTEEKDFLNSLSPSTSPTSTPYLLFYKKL
# How it was run: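 Deubiquitinase activity followed as kinetic rhodamine fluorescence release from 150 nM Ub-Rho. 1 nM USP1/UAF1 with compound, after 15 min room-temperature preincubation, in HEPES pH 7.8 buffer containing TCEP, EDTA, BSA and Tween-20.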
# [7] = AP1 Signaling Pathway (AID 357); conditions: ME-180 AP-1-bla reporter, EGF-induced, beta-lactamase ratio, 5 h; at 17.2 µM (top of the series) unless noted;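 also: ME-180 reporter cells stimulated with EGF at its EC50 level; % is scaled to controls: 0 for no effect and ±100 for the full control effect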
# How it was run: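 Read-out was the 460nm/530nm emission ratio (excitation 405nm) after CCF4 loading for 2.5 hours at room temperature. Cells carried an AP-1-driven beta-lactamase reporter, were stimulated with EC50 EGF plus compound for 5 hours, and AC50 values came from titrations.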
# [8] = Stat Signaling Pathway (AID 446); conditions: ME-180 (cervical carcinoma) SIE beta-lactamase reporter, IL-6 stimulated, 5 h; at 17.2 µM (top of the series) unless noted;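 also: ME-180 cervical cancer cells given 40 pM IL-6 alongside compound; SIE-controlled beta-lactamase reporter measured as 460/530 nm FRET emission ratio; % is scaled to controls: 0 for no effect and ±100 for the full control effect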
# How it was run: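 Compound effects on IL-6-induced STAT reporter activity were measured in ME-180 cells. After overnight culture, cells were co-treated with 40 pM IL-6 for 5 hrs before beta-lactamase substrate loading at room temperature.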
# [9] = target: Glucocorticoid receptor (Homo sapiens) (UniProt P04150); experiment: GR-GFP Redistribution (AID 450;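 active = compounds whose dose series gives a full or clear partial fitted curve of increased nuclear translocation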; also: potency is read from the fitted curve at half-maximal effect)
# Glucocorticoid receptor (Homo sapiens), sequence (P04150 whole entry, looked up, the tested form may be a part): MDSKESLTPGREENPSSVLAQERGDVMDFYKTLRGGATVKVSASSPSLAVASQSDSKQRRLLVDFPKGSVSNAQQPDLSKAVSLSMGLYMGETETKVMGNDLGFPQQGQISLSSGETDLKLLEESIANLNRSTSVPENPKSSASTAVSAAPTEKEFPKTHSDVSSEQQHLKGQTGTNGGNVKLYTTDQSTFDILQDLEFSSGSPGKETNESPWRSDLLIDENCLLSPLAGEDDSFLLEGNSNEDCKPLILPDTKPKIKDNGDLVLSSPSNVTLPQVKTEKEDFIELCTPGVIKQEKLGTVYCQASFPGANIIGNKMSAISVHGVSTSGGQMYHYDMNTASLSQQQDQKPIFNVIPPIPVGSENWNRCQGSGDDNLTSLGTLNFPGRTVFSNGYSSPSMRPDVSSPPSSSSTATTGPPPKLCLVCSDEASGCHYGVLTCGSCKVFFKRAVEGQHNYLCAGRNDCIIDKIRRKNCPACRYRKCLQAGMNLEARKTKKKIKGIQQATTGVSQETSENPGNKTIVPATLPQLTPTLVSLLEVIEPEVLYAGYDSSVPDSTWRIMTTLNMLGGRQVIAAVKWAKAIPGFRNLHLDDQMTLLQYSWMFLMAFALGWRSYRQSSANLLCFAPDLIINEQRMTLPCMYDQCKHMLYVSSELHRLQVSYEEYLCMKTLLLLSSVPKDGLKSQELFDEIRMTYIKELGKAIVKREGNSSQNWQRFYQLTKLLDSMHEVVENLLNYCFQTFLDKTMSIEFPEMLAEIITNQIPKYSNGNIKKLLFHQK
# [10] = qHTS for Inhibitors of the vitamin D receptor (VDR): Hit Validation using a Texas Red Assay (AID 602201; active = well fitted curve in the direction sought with a large enough effect; an effect the other way counts as inactive or inconclusive; also: potency is read from the fitted curve at half-maximal effect); conditions: VDR coregulator binding, Texas Red fluorescence polarization; agonist-bound VDR ligand-binding domain
# How it was run: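 Fluorescence polarization (Ex 595/Em 615 nm) of Texas Red (7 nM) with 1.5 uM VDR-LBD and LG19078 (final concentrations). Compounds were incubated for 2 hours at room temperature.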
# [11] = target: Glucocorticoid receptor (Homo sapiens) (UniProt P04150); experiment: GR-EFC Redistribution (AID 451; calls by dose curve; also: potency is read from the fitted curve at half-maximal effect); conditions: CHO-K1 GR-EFC translocation, beta-gal luminescence, 2 h
# How it was run: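 CHO-K1 cells stably expressing nuclear-localized β-gal enzyme acceptor and GR fused C-terminally to the enzyme donor fragment; ligand-driven nuclear translocation restores β-gal by complementation. Compounds titrated up to 46 uM final, 2 h at 37 °C; luminescence read.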
# [12] = target: 3',5'-cyclic-AMP phosphodiesterase 4B (Homo sapiens) (UniProt Q07343); experiment: qHTS Assay for Inhibitors of PDE-IV (AID 607; active = well fitted activation curve with a large enough effect in the main read-out, with a control signal flat, not every such curve was filed as active; also: % of control where 0% means no effect)
# 3',5'-cyclic-AMP phosphodiesterase 4B (Homo sapiens), sequence (Q07343 whole entry, looked up): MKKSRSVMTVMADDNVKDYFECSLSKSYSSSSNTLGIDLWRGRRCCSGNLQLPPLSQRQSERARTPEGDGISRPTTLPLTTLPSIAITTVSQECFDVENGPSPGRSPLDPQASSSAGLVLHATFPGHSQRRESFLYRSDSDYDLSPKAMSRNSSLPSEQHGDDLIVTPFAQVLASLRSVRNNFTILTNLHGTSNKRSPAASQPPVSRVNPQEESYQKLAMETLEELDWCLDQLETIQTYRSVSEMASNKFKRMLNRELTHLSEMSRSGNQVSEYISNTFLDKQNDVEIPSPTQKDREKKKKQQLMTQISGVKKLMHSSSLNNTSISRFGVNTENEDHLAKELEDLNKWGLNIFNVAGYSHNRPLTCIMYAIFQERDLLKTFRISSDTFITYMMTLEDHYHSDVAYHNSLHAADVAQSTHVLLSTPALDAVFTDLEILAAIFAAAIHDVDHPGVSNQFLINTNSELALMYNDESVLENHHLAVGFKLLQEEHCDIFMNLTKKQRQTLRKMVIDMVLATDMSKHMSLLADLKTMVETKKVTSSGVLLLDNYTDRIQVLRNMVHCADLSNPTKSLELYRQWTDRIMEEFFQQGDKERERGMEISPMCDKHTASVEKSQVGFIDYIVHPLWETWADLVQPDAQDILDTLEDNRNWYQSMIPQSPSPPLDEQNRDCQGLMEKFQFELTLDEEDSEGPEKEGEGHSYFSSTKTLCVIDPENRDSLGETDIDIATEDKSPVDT
# How it was run: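 ACTOne HEK293 cells carry a modified cAMP-gated CNG channel and express endogenous PDE4; plated 1000 cells/well, compounds up to 22.9 uM final. Membrane-potential dye fluorescence (ex 535/em 590) was read; parental cells received 10 uM forskolin + 100 uM RO 20-1724.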
# [13] = target: Guanine nucleotide-binding protein G(i) subunit alpha-1 (Homo sapiens) (UniProt P63096); experiment: qHTS Assay for Inhibitors of RGS12 GoLoco Motif Activity (Green Fluorophore) (AID 879; active = well fitted curve in the direction sought with a large enough effect; an effect the other way counts as inactive or inconclusive;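 also: 0% = labeled peptide with Gαi1 and full inhibition = labeled peptide alone without protein; negative values mean loss of peptide binding seen as reduced polarization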)
# Guanine nucleotide-binding protein G(i) subunit alpha-1 (Homo sapiens), sequence (P63096 whole entry, looked up): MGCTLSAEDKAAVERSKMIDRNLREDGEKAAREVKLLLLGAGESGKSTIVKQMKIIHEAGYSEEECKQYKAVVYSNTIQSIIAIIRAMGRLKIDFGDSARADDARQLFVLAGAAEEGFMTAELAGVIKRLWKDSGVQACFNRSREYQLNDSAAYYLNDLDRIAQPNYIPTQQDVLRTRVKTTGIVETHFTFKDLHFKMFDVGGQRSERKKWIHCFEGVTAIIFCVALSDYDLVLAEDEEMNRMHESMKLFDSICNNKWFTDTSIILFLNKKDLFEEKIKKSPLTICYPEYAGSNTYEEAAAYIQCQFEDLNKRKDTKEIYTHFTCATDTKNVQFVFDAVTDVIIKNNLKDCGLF
# How it was run: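 A drop in FITC polarization marked displacement of the FITC-tagged RGS12 GoLoco peptide (10 nM) from Gαi1 (50 nM). Compounds were incubated 10 min at room temperature in Tris pH 7.5 buffer containing 150 mM NaCl, 0.1 mM GDP and 0.05% NP40; unlabeled peptide titration served as control.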
# [14] = target: Pyruvate kinase (Leishmania mexicana) (UniProt Q27686); experiment: qHTS Validation Assay for Inhibitors of Leishmania Mexicana Pyruvate Kinase (AID 945; active = well fitted curve in the direction sought with a large enough effect; an effect the other way counts as inactive or inconclusive;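 also: 0% = DMSO only neutral control wells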)
# Pyruvate kinase (Leishmania mexicana), sequence (Q27686 2-499 E452W): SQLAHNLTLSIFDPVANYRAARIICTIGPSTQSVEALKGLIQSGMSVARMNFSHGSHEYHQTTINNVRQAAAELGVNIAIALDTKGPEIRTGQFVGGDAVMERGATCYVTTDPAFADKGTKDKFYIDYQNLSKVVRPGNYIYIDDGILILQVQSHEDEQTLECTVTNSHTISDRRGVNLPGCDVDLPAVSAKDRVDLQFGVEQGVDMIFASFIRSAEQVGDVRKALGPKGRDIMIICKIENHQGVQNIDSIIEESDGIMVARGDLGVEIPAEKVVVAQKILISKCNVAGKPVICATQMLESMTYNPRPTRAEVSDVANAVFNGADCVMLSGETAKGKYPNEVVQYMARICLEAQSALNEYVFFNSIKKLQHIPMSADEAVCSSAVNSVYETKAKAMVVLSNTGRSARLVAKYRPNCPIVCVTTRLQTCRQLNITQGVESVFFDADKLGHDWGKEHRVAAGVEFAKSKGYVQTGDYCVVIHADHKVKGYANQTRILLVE
# How it was run: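 Eight-point qHTS titrations; enzyme 0.2 nM LmPYK (E451W mutant); substrates 0.5 mM PEP, 0.1 mM ADP; 7 mM MgCl2; 1 h room temperature; PKLight luminescence normalized to neutral control.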
# [15] = target: Pyruvate kinase PKM (Homo sapiens) (UniProt P14618); experiment: qHTS Assay for Activators of Human Muscle Pyruvate Kinase (AID 954; active = well fitted curve in the direction sought with a large enough effect, not every such curve was filed as active;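 also: 0% = uninhibited enzyme and -100% = no enzyme or full thiadiazolimine inhibition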)
# Pyruvate kinase PKM (Homo sapiens), sequence (P14618 whole entry, looked up): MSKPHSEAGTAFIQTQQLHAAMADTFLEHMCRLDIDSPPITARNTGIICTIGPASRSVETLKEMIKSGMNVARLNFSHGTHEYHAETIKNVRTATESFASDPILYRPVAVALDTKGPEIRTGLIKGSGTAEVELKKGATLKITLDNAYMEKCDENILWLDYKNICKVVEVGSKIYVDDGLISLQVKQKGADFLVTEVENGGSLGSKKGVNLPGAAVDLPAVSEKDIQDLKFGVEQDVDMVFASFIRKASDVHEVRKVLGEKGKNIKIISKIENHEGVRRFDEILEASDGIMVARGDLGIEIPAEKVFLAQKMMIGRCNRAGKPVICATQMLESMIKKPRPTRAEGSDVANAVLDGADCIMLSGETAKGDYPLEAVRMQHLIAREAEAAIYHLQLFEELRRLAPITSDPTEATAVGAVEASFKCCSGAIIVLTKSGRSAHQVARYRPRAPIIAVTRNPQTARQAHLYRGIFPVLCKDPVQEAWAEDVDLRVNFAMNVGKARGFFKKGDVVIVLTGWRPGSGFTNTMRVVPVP
# How it was run: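 A coupled luminescent readout tracked ATP made from ADP by purified PKM2. Final conditions included 0.1 nM enzyme, PEP and ADP at 0.5 and 0.1 mM, pH 7.2 imidazole buffer with BSA, and a one-hour room-temperature reaction.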
# [16] = target: Alpha-galactosidase A (Homo sapiens) (UniProt P06280); experiment: Counterscreen for Glucocerebrosidase Inhibitors: qHTS Assay for Human alpha-Galactosidase at pH 4.5 (AID 992; active = well fitted curve in the direction sought with a large enough effect; an effect the other way counts as inactive or inconclusive; also: 0% is about no effect)
# Alpha-galactosidase A (Homo sapiens), sequence (P06280 whole entry, looked up): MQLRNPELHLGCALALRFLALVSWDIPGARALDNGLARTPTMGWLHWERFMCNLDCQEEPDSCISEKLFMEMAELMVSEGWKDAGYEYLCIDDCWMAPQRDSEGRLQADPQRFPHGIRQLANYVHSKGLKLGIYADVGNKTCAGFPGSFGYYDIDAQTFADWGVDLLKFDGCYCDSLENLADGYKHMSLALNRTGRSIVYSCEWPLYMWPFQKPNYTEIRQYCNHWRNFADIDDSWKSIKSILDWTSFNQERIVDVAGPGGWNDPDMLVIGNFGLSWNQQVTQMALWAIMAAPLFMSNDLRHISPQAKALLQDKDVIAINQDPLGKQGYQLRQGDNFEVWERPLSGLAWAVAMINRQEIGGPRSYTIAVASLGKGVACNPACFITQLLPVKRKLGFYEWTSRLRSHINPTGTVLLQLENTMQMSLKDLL
# How it was run: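 Citrate buffer pH 4.5, Tween-20 0.005%. Enzyme 2 nM, substrate 80 uM, 20 min RT. Stop pH 10. Fluorescence Ex 365/Em 440. AC50 by Hill fit.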
# [17] = target: alpha-glucosidase (Oryza sativa, rice) (UniProt Q653V4); experiment: Counterscreen for Glucocerebrosidase Inhibitors: qHTS Assay for Rice alpha-Glucosidase at pH 5.0 (AID 997; active = well fitted curve in the direction sought with a large enough effect; an effect the other way counts as inactive or inconclusive;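 also: 0% = full activity with enzyme and -100% = basal without enzyme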)
# How it was run: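 Endpoint fluorogenic assay at pH 5.0: compounds (0.7 nM to 77 uM) titrated against 4 nM rice enzyme and 400 uM 4-MU-alpha-glucoside for 20 min at room temperature; NaOH/glycine stop, read ex 365/em 440 nm, Hill-fitted AC50.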
smiles,measurement,setting,value
O[Si@](CCCN1CCCCC1)(c1ccc(F)cc1)C1CCCCC1,Potency,[1],inactive
same,Potency,[2],0.178 µM (active)
same,Potency,[3],1.41 µM (active)
CC(=O)O[C@@H]1[C@H]([N+]2(C)CCCCC2)C[C@@H]2[C@@H]3CC[C@@H]4C[C@@H](OC(C)=O)[C@H]([N+]5(C)CCCCC5)C[C@@]4(C)[C@H]3CC[C@]21C,Potency,[1],inactive
same,Potency,[4],inactive
C[N+](C)(C)CCN(Cc1cccs1)c1ccccn1,activation,[5],3.56%
C[N+](C)(C)[C@@H](C1=CCCC1=O)c1ccccc1,activation,[5],-1.62%
CN1C[C@@H](C(=O)N[C@]2(C)O[C@]3(O)[C@H]4CCCN4C(=O)[C@H](Cc4ccccc4)N3C2=O)C[C@H]2c3cccc4[nH]cc(c34)C[C@@H]21,Potency,[4],inactive
CCCCCCCCN[C@@H](C)[C@H](O)c1ccc(SC(C)C)cc1,Potency,[6],inactive
Cc1cccn2c(=O)c(/C=C(\C#N)S(=O)(=O)c3ccccc3)c(N3CCN(C)CC3)nc12,"activity change, negative = inhibition",[7],-0.352%
same,"activity, negative = inhibition",[8],3.87%
same,Potency,[9],> 20.6 µM
same,activation,[5],-11.6%
CCc1cc(=O)oc2c(CN3CCCC3)c(O)c(Cl)cc12,"activity change, negative = inhibition",[7],12.3%
same,"activity, negative = inhibition",[8],4.15%
same,Potency,[9],> 20.6 µM
same,Potency,[5],7.94 µM (active)
CC(C)OCCCn1c(=N)c(C(N)=S)cc2c(=O)n3ccccc3nc21,"activity change, negative = inhibition",[7],-4.52%
same,"activity, negative = inhibition",[8],-1.51%
same,Potency,[9],> 20.6 µM
same,activation,[5],13.6%
Cc1c(/C(O)=C2\C(=O)C(=O)N(CCCN(C)C)C2c2ccccc2)cnn1-c1ccccc1 (stereo not given),"activity change, negative = inhibition",[7],-3.19%
same,"activity, negative = inhibition",[8],0.518%
same,Potency,[9],> 20.6 µM
same,activation,[5],3.31%
CC(C)Oc1ccc(C(=O)CCN2CCCCC2)cc1,"activity change, negative = inhibition",[7],-9.61%
same,"activity, negative = inhibition",[8],-10.9%
same,Potency,[9],> 20.6 µM
same,Potency,[10],3.98 µM (active)
CCOC(=O)C1=C(C)NC(SCC(=O)Nc2nc(C)cs2)=C(C#N)C1c1cccs1 (stereo not given),"activity change, negative = inhibition",[7],-22.9%
same,"activity, negative = inhibition",[8],-27.7%
same,Potency,[9],> 20.6 µM
same,Potency,[5],10 µM (active)
Cc1ccc(CNC(=O)c2cc3c(=O)n4ccccc4nc3n(Cc3ccco3)c2=N)cc1,"activity change, negative = inhibition",[7],5.13%
same,"activity, negative = inhibition",[8],22.1%
same,Potency,[9],> 20.6 µM
same,Potency,[5],5.01 µM (active)
CCc1nc(N2CCCC2)c(C#N)c2c1CCCC2,"activity change, negative = inhibition",[7],-16.4%
same,"activity, negative = inhibition",[8],-19.9%
same,Potency,[9],> 20.6 µM
same,activation,[5],-12%
C=CCn1c(N)c(C(=O)OC(C)(C)C)c2nc3ccccc3nc21,"activity change, negative = inhibition",[7],-16.9%
same,"activity, negative = inhibition",[8],-6.1%
same,Potency,[9],> 20.6 µM
same,Potency,[5],10 µM (active)
CNc1oc(-c2ccccc2Cl)nc1C#N,"activity change, negative = inhibition",[7],-4.94%
same,"activity, negative = inhibition",[8],-0.918%
same,Potency,[9],> 20.6 µM
same,activation,[5],10.7%
Cc1ccc(S(=O)(=O)c2cc3c(=O)n4ccccc4nc3n(C)c2=N)cc1,"activity change, negative = inhibition",[7],23.8%
same,"activity, negative = inhibition",[8],26.2%
same,Potency,[9],> 20.6 µM
same,Potency,[5],7.94 µM (active)
COc1ccc(-n2c(SCC(N)=O)nc3sc4c(c3c2=O)CCN(C)C4)cc1,"activity change, negative = inhibition",[7],-7.72%
same,"activity, negative = inhibition",[8],2.19%
same,Potency,[9],> 20.6 µM
same,activation,[5],-0.0215%
CC(CN1CCN(C)CC1)OC(=O)c1ccc(Cl)cc1Cl (stereo not given),"activity change, negative = inhibition",[7],12%
same,"activity, negative = inhibition",[8],-1.03%
same,Potency,[9],> 20.6 µM
same,activation,[5],-4.39%
COc1ccc(C2=CC(c3ccc(C)cc3)n3nnnc3N2)cc1 (stereo not given),"activity change, negative = inhibition",[7],-20.8%
same,"activity, negative = inhibition",[8],-14.7%
same,Potency,[9],> 20.6 µM
same,Potency,[5],10 µM (active)
CC12CN3CC(C)(CN(C1)C3c1ccc(Br)cc1O)C2 (stereo not given),"activity change, negative = inhibition",[7],-9.61%
same,"activity, negative = inhibition",[8],-0.00253%
same,Potency,[9],> 20.6 µM
same,activation,[5],-25.5%
CCCN(CCC)C(=O)CC(c1ccc(F)cc1)c1ccco1 (stereo not given),"activity change, negative = inhibition",[7],13%
same,"activity, negative = inhibition",[8],-3.11%
same,Potency,[9],> 20.6 µM
same,activation,[5],13.9%
COCCCNC(=O)c1c(N)n(/N=C/c2cccnc2)c2nc3ccccc3nc12,"activity change, negative = inhibition",[7],-15.5%
same,"activity, negative = inhibition",[8],-20.9%
same,Potency,[9],> 20.6 µM
same,Potency,[5],10 µM (active)
NC[C@@H]1O[C@@H](O[C@H]2[C@@H](O)[C@H](O[C@@H]3[C@H](O)[C@H](N)C[C@H](N)[C@H]3O[C@@H]3O[C@@H](CO)[C@H](O)[C@H](O)[C@@H]3N)O[C@H]2CO)[C@H](N)[C@H](O)[C@@H]1O,"activity change, negative = inhibition",[7],7.75% [at 38 µM]
same,"activity, negative = inhibition",[8],-13.5% [at 38 µM]
same,Potency,[9],> 46 µM
same,Potency,[11],> 46 µM
same,Potency,[12],inactive
same,outcome,[13],inactive
same,Potency,[4],inactive
same,Potency,[2],inactive
same,Potency,[3],inactive
same,Potency,[14],inactive
same,outcome,[15],inactive
same,outcome,[16],inactive
same,outcome,[17],inactive
